# High-throughput results from PubChem.
# Sampled rows, rich in hits. Any-hit rate of the full collection: about 4.3%.
# MITF act: activators of MITF-driven TRPM1 promoter activity in SK-MEL-5 cells | SK-MEL-5 TRPM1-promoter luciferase, 24 h; % of positive control, neutral wells = 0 | activation, % at 12.5 µM | 300,000 tested, 0.75% active | AID 588334;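 active = mean activation of at least 80% with every replicate also reaching 80%; inconclusive = mean reaches 80% but some replicate falls short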;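 also: 0% = neutral control wells and 100% = parthenolide positive control wells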
# Wnt act: Wnt/beta-catenin pathway activation; Wnt/beta-catenin reporter cell assay, activator, plate reader; 300,000 tested, 1.2% active; activation, % at 9.35 µM; in the data active = activation above about 30%, passing the limit was not always enough; inconclusive = no clear call, values can overlap the other calls;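 also: 0% = neutral control wells and 100% = positive control wells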
# SMARCA2 activ: activators of SMARCA2 function | activation, % at 9.1 µM | AID 652017 | 370,000 tested, 1% active | MG213 cells, MMTV-luciferase reporter, dexamethasone, overnight; in the data active = activation above about 7.8%;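 also: 0% = vehicle wells and 100% = reference activator wells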
# FGF22 binding: FGF22 (human) thermal shift binding | Q9HCT0 | recombinant FGF22 thermal shift, SYPRO orange fluorescence; percent of sucrose octasulfate shift, DMSO zero | activity (Tm shift, normalised), % at 9.99 µM | 340,000 tested, 1.5% active | AID 651658;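 active = mean Tm shift, scaled 0 neutral to 100 positive control, at about 1.3% or above, every replicate too, limit read from the data; inconclusive = no clear call, values can overlap the other calls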
# Target sequence (Q9HCT0 whole entry, looked up): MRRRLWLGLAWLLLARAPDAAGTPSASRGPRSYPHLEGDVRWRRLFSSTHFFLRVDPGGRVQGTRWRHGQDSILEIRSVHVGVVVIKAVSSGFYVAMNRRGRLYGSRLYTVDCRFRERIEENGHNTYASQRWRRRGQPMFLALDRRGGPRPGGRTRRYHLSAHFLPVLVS
# esBAF inh: SWI/SNF esBAF complex inhibition; reporter increase, % at 12.5 µM; 350,000 tested, 2% active; mouse ES cells, Bmi1-luciferase knock-in reporter, 24 h; 100% = twice the neutral-well signal; AID 602393; in the data active = activation above about 40%; inconclusive = no clear call, values can overlap the other calls;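 also: 0% = median of the plate's neutral control wells and 100% = double that signal; a rise in the Bmi1 reporter signal indicates esBAF inhibition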
# AF4-AF9 inh: inhibitors of human MLL-AF4/AF9 interaction; 350,000 tested, 0.47% active; inhibition, % at 10 µM; AlphaScreen, biotin-AF4 peptide binding to FLAG-AF9; AID 651704;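 active = every replicate reaching a set inhibition limit, whatever the replicate mean, cut at about 25% in these data; inconclusive = mean inhibition reaches that limit but some replicates miss it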;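 also: 0% = plate neutral control median and 100% = total signal loss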
# Target sequence (P42568 whole entry, looked up): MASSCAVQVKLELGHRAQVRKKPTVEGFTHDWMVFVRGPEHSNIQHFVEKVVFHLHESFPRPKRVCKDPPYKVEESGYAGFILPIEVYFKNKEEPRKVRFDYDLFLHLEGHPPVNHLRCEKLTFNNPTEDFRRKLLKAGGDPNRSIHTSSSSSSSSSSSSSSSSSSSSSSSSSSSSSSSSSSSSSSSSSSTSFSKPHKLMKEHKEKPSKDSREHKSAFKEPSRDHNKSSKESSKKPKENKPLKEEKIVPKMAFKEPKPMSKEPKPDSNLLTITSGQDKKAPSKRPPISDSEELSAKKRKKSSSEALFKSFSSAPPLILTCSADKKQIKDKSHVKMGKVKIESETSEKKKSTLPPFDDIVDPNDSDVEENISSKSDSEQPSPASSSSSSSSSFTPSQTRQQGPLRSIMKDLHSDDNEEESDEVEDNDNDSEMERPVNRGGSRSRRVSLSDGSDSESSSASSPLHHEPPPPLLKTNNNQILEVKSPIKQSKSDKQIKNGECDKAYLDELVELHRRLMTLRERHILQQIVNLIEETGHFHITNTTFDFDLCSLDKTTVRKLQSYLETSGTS
# Ring1 derepress: de-represses Ring1 in mouse ESCs, confirming esBAF inhibition | shares compounds with esBAF inh | mouse ESC E14, Ring1 mRNA RT-qPCR fold change | fold change at 33 µM | 550 tested, under 10 active;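 active = Ring1 gene expression raised more than 2-fold over untreated cells in both replicates at either tested dose; inconclusive = only one replicate above 2-fold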;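 also: Ring1 transcript normalised to actin housekeeping signal by TaqMan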
# Fgf4 repress: represses Fgf4 in mouse ESCs, confirming esBAF inhibition; shares compounds with esBAF inh; mouse ESC E14, Fgf4 mRNA qPCR fold change; hits give low values; Fgf4 expression fold change at 33 µM; 550 tested, 4% active;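 active = Fgf4 expression under 0.8 fold of control in both repeat measurements at one or both tested doses; inconclusive = under 0.8 fold in just a single repeat measurement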;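 also: Fgf4 transcript normalised to actin in duplex TaqMan qPCR; cells exposed to compound for 24 h before lysis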
# esBAF Bmi1 qPCR: de-represses Bmi1 in mouse ESCs, confirming esBAF inhibition | shares compounds with esBAF inh | mouse ESE14 ES cells, Bmi1 mRNA qPCR fold; hits give high values | fold change at 33 µM | 550 tested, under 10 active;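 active = Bmi1 expression fold change above 6 at either tested concentration, seen in replicate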;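 also: higher fold means more Bmi1 de-repression and stronger esBAF inhibition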
# A549 cytotox: kills or reduces viability of A549 cells. shares compounds with esBAF inh. A549 cytotoxicity, plate reader. cell viability change % (negative = cytotoxic), % at 25 µM, hits read low. 550 tested, under 10 active. AID 743188; call rule not given here
# HepG2 cytotox SP: cytotoxicity in HepG2 cells. plate reader; hits give low values. AID 743189. shares compounds with esBAF inh. activity change, negative = inhibition, % at 25 µM. 550 tested, 4% active; in the data active = activity change below about -50%
# HEK293 cytotox SP: cytotoxicity in HEK293 cells; activity change, negative = inhibition, % at 25 µM, hits read low; plate reader; 550 tested, 3% active; shares compounds with esBAF inh; AID 743190; in the data active = activity change below about -38%, passing the limit was not always enough
# * = called active by the depositor; ? = inconclusive; . = not tested or not shown.
SMILES,MITF act,Wnt act,SMARCA2 activ,FGF22 binding,esBAF inh,AF4-AF9 inh,Ring1 derepress,Fgf4 repress,esBAF Bmi1 qPCR,A549 cytotox,HepG2 cytotox SP,HEK293 cytotox SP
Nc1nc(-c2ccccc2)nn1C(=O)c1ccco1,-4,0,-3,0,.,0,.,.,.,.,.,.
Cc1ccn2cc(C(=O)Nc3nnc(C)s3)nc2c1,?,7,1,.,55*,.,1,0.97,1.6,-9,-16,-6
Cc1cccc(Nc2nc(-c3sc(C)nc3C)cs2)c1,.,8,0,0,69*,2,1.2,0.95,1.7,-1,-16,-23
Cn1c(N)c(C(=O)COC(=O)Cc2c(F)cccc2Cl)c(=O)n(C)c1=O,-6,-2,-2,0,-4,-3,.,.,.,.,.,.
C=CCNc1nnc(-c2ccncc2)s1,8,.,2,.,.,.,.,.,.,.,.,.
Cc1ccc2c(COC(=O)C34CC5CC(CC(C5)C3)C4)cc(=O)oc2c1,103*,.,-1,.,96*,.,1.3,0.88,1.5,0,-18,-5
CC(C)NC(=O)NCC[C@@H]1CC[C@@H](NC(=O)Nc2ccccc2)[C@H](CO)O1,.,.,.,0,-1,-1,.,.,.,.,.,.
CC(C)CC#Cc1ccc2c(c1)O[C@H](CN(C)C(=O)CC1CC1)[C@H](C)CN([C@@H](C)CO)S2(=O)=O,.,.,.,0,3,4,.,.,.,.,.,.
C[C@H]1CN([C@@H](C)CO)C(=O)c2cc(C#CC3(O)CCCC3)cnc2O[C@@H]1CN(C)Cc1ccccn1,.,.,.,0,-5,0,.,.,.,.,.,.
Cc1cc(C)cc(N2Cc3ccccc3C2)c1,6,-2,1,0,0,5,.,.,.,.,.,.
COc1ccc(-c2csc(C(O)c3ccc(F)cc3)n2)cc1 (stereo unspecified),.,28,0,0,60*,-4,1.1,0.82,1.7,1,-9,3
NC(=O)c1ccc(CSc2nc3ccccc3s2)cc1,55,19,2,0,54*,-4,1.4,0.87,1.7,-8,6,-12
C=CCNc1oc(-c2ccc(OC)cc2)nc1C#N,63,.,0,.,79*,.,0.95,0.92,1.4,-2,10,-12
CCOC(=O)C1=C(CSc2nc(-c3ccccc3)ccc2C#N)OC(N)=C(C#N)C1c1cccnc1 (stereo unspecified),49,.,7,.,73*,.,1.2,?,1.7,-6,-16,11
CN(C(=O)c1ccc2c(Cl)c3c(nc2c1)CCC3)c1ccccc1,.,25,3,0,88*,-1,1.4,0.98,1.8,3,-23,1
Oc1ccc(Cl)cc1C=NN1CCCCCC1,47,49*,-2,0,66*,13,1.1,1,1.8,-4,16,-29
Cc1noc(C)c1NC(=O)N(C)C[C@H]1OCCCC[C@@H](C)Oc2ccc(NS(=O)(=O)c3cccs3)cc2C(=O)N([C@H](C)CO)C[C@@H]1C,.,.,.,0,-1,5,.,.,.,.,.,.
Oc1ccccc1C=NN1CCCCCC1,69,-1,-1,0,77*,2,1.2,0.81,1.4,-4,20,2
Cc1cccnc1NC(=O)COc1ccc2oc3c(c2c1)CCCC3,37,3,1,.,8,.,.,.,.,.,.,.
CN(C)c1ccc(-c2csc(C(O)c3ccc(F)cc3)n2)cc1 (stereo unspecified),.,2,4,0,82*,4,1.3,0.9,1.6,-10,-47,-16
COCC(=O)Nc1ccc2c(c1)C(=O)N(C)[C@@H]1CC[C@@H](CC(=O)NC3CCCC3)O[C@@H]1CO2,.,.,.,0,-2,.,.,.,.,.,.,.
COc1ccc(/C=C/C(=O)Oc2cccc(/C=N/NC(=O)Cc3ccc(Br)cc3)c2)cc1,38,-23,5,0,63*,8,1.2,?,1.6,-3,2,5
c1ccc(-c2ccc3[nH]ccc3c2)cc1,93*,17,5,0,59*,6,1,0.99,2.1,2,-17,8
N#Cc1c(/N=C/c2cccs2)sc2c1CCC2,.,4,3,.,105*,.,1.1,?,1.2,-10,-9,-4
Cc1ccc(NC2=CC(=O)CC(c3ccco3)C2)c(N)c1 (stereo unspecified),-11,.,7,.,.,.,.,.,.,.,.,.
SMILES,MITF act,Wnt act,SMARCA2 activ,FGF22 binding,esBAF inh,AF4-AF9 inh,Ring1 derepress,Fgf4 repress,esBAF Bmi1 qPCR,A549 cytotox,HepG2 cytotox SP,HEK293 cytotox SP
CCOC(=O)Nc1nnc(-c2ccccc2OC)s1,15,.,3,.,11,.,.,.,.,.,.,.
Cc1ccc(S(=O)(=O)N(C)C[C@H]2Oc3ccc(NC(=O)CCCN(C)C)cc3C(=O)N([C@@H](C)CO)C[C@H]2C)cc1,.,.,.,0,-4,1,.,.,.,.,.,.
Cc1cccc(NC(=O)CCS(=O)(=O)c2ccccc2)c1C,.,.,-1,.,.,.,.,.,.,.,.,.
COc1cccc(OCc2cc(C(=O)N3CCN(C(C)=O)CC3)no2)c1,64,0,2,0,71*,1,1.1,0.83,1.3,-5,-17,3
Cn1c(/N=C(\N)c2ccccc2)nc2ccccc21,.,4,6,1,83*,0,1.2,0.87,1.7,-8,-5,-12
CN1CCCCC(NC(=O)c2ccc3ccccc3c2)C1=O (stereo unspecified),.,19,7,0,.,.,.,.,.,.,.,.
COc1ccccc1CCNC(=O)C1CCC(=O)N(Cc2ccccc2OC)C1 (stereo unspecified),-9,1,-3,0,.,2,.,.,.,.,.,.
CNC[C@H]1Oc2cc(-c3ccc(C)cc3)ccc2S(=O)(=O)N([C@H](C)CO)C[C@@H]1C,.,.,.,0,-3,1,.,.,.,.,.,.
COc1cccc(/C=N/n2c(N)nc3ccccc32)c1OC,90*,27,3,.,73*,.,1.6,1,2.3,-4,-13,-9
COc1cc(Cl)ccc1OCc1cc(C(=O)N(C)Cc2cccc3cnccc23)no1,45,11,-1,0,71*,-5,1.2,1.1,1.5,-7,-13,-31
